The text below walks through data of the supplement of paper PMC6555819.

This test relates to LXRa:RXRa (NR concentration 270 nM, RXRa partner concentration 90 nM). The experiment in a line: PBM binding z-score (relative to random genomic background probes); higher = stronger binding; sequences stand for … in GC…GCGATTGACAGCGTAGAATGAAGG
A digest of the protocol:
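Probes were double-stranded and carried 34-nt variable regions with direct-repeat seeds, single-nucleotide variants, half-site ablations and random human genomic background sequences, printed on custom Agilent 4×180K protein-binding microarrays. Arrays were incubated 1 h with ligand-free nuclear receptor dimers in PBS pH 7.4, 2% milk, 0.02% Triton X-100, 1 mM DTT, 0.2 mg/mL BSA and 0.4 mg/ml salmon testes DNA. Antibodies against each partner (one per run) detected binding, and scanned fluorescence was regression-normalized. Binding z-scores use the random background probes as reference.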
In the case of CAGAGTAGGTTATGGGGCATTCAGGCAACGGTGA, the PBM binding z-score worked out at 0.666.
Turning to TGAATGAGGTTAAACATCAGGGAACGTGGCGTCG, the PBM binding z-score was 2.57.
The value for TAGCCTAGGTCATGGGCCCGTATACCACGCGAAC was 3.5; that for ACTCGGAGGACTAAGGTCAGAGCTACGCCAGTGA was 1.78; that for CAAACTAGGTCAAGAAAGGTCAAAGTCGAATGAC was 7.84.
On to CCGACTAGGGCATAAGGTTACCATAAGCCAGCCC, for which the PBM binding z-score turned out to be 2.13.
TGTCAAAGTTCAAAGGTAACGTGAGTATCCACAC: the PBM binding z-score was 6.79.
Next, GCTTGTAGATCAAGGTTAAGCAAGACTAAGCTAA: 0.428.
In turn, ACAGACAGGTGATGAAAGTAACTCAGGCTATCAT came in with a PBM binding z-score of -0.244.
Next, AACTCTAGGTAAAGATAGTTCAGTGAATGCAAAT: 3.96.
Next, CGAACGAGGGCATGAGTTGTTAGCAAATGCCGAT: 0.0861.
In turn, TCTTGTACATCAGCAGGTTAAGAAAGCTGGCCAA yielded a PBM binding z-score of 0.475.
Next, TCTGCTAGGTAAGTTGGTCAGCTAACGAGCTGCC: -0.651.
ACTATTAGTTGACTTAGGGCAACCCATACGACGC: the PBM binding z-score came to 0.126.
The value for GCTCGGAGGACAAGGCCAGAGCTTTGTCCGTAGA was -1.04.
Next, GGAACGAGGGCACAGTTGATAGCATCTGTCGACG: 0.136; TAGCCTAGGTCATTCAGGTGCCAGTATAGAAAGC: 3.74; ATACCAAGGGGATCGTGAGGTCGTTGATACTAAC: 0.487.
Regarding ATATGTAGGTTATCGGGTCATTCAATTTGCGCAT, the PBM binding z-score was found to be 3.55.
TCGAGTAGGTTAGACGGGGCATTCAGCCAACATA displayed a PBM binding z-score of 0.00602.
Consider CAAACTAGGTCTAAGGTCAAAGTCGAGCCAACCA, for which the PBM binding z-score is 4.6.
The value for ATATGTAGGTAAGCTGGGGTCATTCAGACTAGGC was 4.31.
